Screening results from PubChem.
In the library only some 3.1% were active in any assay of this set; here they are far more common.
TRAIL sens C8 – caspase-8 TRAIL sensitization | 360,000 tested, 1% active | inhibition (viability loss, TRAIL sensitization), % at 10 µM | NB7+C8 cells + TRAIL, ATPlite viability luminescence | AID 624354;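 active = compounds causing at least 50% loss of cell viability in the single-dose screen, relative to plate controls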
HIF-2a inh – blocks HIF-2a reporter activity. 786-0 RCC cells HIF-2a reporter, luciferase luminescence, overnight. inhibition, % at 18.8 µM. 360,000 tested, 0.72% active. AID 624352;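 active = inhibition of the luminescence signal of 40% or more relative to plate controls, in a single-dose primary screen at 18.75 µM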
Peg3 promoter – Peg3 promoter activity inhibition; HeLa PEG-Prom luciferase reporter, luminescence, overnight; inhibition, % at 20 µM; 360,000 tested, 1.7% active;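 active = inhibition of at least 50% at 20 µM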
PPC-1+TRAIL kill – kills PPC-1 cancer cells in the presence of TRAIL | cell killing (% activity), % at 4 µM or 5 µM | 220,000 tested, 0.41% active | PPC-1 cells + TRAIL, ATPLite viability luminescence;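 active = cell killing above 50% in the first pass at 4 µM, then a duplicate retest at 5 µM averaging 50% or more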;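 also: plate controls were cells with TRAIL plus DMSO for no effect and medium-only wells lacking cells for full effect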
KKLEB tox – reduces viability of KKLEB cystic fibrosis airway cells; KKLEB CF airway cells viability, ATPlite luminescence, overnight; active compounds read low; cells stimulated with P. aeruginosa culture filtrate; activity change (cytotoxicity), % at 5 µM; 360,000 tested, 0.36% active; AID 602141;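 active = corrected activity change at or below -50% at 5 µM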
CF NFkB block – inhibitors of cystic fibrosis induced NF-kB; KKLEB NF-kB-GFP reporter, PAF-induced, GFP fluorescence overnight; inhibition, % at 5 µM; AID 588850; 360,000 tested, 0.86% active;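 active = at least 50% inhibition at 5 µM, scaled per plate between neutral and stimulator controls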;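 also: PAF is a Pseudomonas aeruginosa culture filtrate used as stimulus; plate controls were PAF-stimulated DMSO wells for no effect and unstimulated DMSO wells for full effect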
CF NFkB inh conf – confirmation of cystic fibrosis induced NF-kB inhibitors; 1,300 tested, 64% active; AID 602472; KKLEB CF airway cells, PAF-induced NF-kB-GFP fluorescence, overnight; shares compounds with CF NFkB block; inhibition, % at 5 µM; in the data active = inhibition above about 40%;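 also: stimulus PAF is a Pseudomonas aeruginosa filtrate and not platelet activating factor; plate controls were DMSO wells with stimulus for no effect and unstimulated DMSO wells for full effect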
An asterisk follows results filed as active; · = no result shown.

SMILES	TRAIL sens C8	HIF-2a inh	Peg3 promoter	PPC-1+TRAIL kill	KKLEB tox	CF NFkB block	CF NFkB inh conf
NC1=NC(=O)C(c2ccccc2)(c2ccccc2)S1	0.2	0.9	-6.2	·	2.0	14.9	·
C/C=C/COC(=O)c1[nH]c2c(c1C)C(=O)CC(c1ccco1)C2 (configuration not stated)	4.2	15.5	-5.6	20.0	-31.5	61.9*	84.6*
CN(C)CCCNC(=O)OC1CC2CC1[C@H]1CCCCN1C2=O (some centres not stated)	9.1	11.9	·	·	·	·	·
Cc1c(C(=O)OC2CCCC2)[nH]c2c1C(=O)CC(c1ccco1)C2 (configuration not stated)	20.4	-46.9	-25.9	-15.6	-31.1	50.5*	82.3*
Cc1ccc(S(=O)(=O)N(C)C[C@@H]2Oc3ccc(NC(=O)CCC(F)(F)F)cc3CC(=O)N([C@@H](C)CO)C[C@@H]2C)cc1	17.5	9.0	8.6	·	-17.8	53.2*	42.8*
CS(=O)(=O)/C(C#N)=C/c1cccn1S(=O)(=O)c1cccc2ccccc12	-7.3	6.1	0.9	·	5.7	-39.9	·
COc1ccc(-c2cn[nH]c2-c2ccc(OCc3ccc(F)cc3)cc2O)cc1OC	4.1	19.8	24.7	18.6	-5.2	20.6	·
COc1ccc(C[C@H]2CN3C(=NC[C@@H]3Cc3ccc(O)cc3)N2CCNC(=O)c2ccc(C)c(Br)c2)cc1	22.8	-3.9	44.8	14.7	-16.7	20.8	·
COc1ccc(NC(=O)Cn2ncc(Cl)c(Cl)c2=O)cc1S(=O)(=O)N1CCOCC1	9.2	37.3	97.1*	4.5	-14.2	54.6*	18.0
COc1cccc(-c2cnc3c(NC=O)cc(-c4cc(OC)c(OC)c(OC)c4)cn23)c1	23.2	-52.1	32.4	·	-3.5	-49.9	·
c1csc(CNc2ncnc3ccc(-c4ccc5c(c4)OCO5)cc23)c1	9.3	29.2	30.4	·	-24.2	26.6	·
COc1cccc(-c2cnc3c(NC=O)cc(-c4ccc(OC)cc4OC)cn23)c1	7.8	-9.7	-11.3	·	-40.0	63.2*	76.0*
COc1ccc(CN(CCC(c2ccc(F)cc2)C2CCOC(C)(C)C2)C(=O)c2ccco2)cc1 (configuration not stated)	24.5	1.7	50.5*	21.3	-14.9	73.5*	49.5*
COc1ccc2ncn(-c3ccccc3)c2c1	-11.3	12.2	-3.3	18.4	-6.1	58.5*	57.0*
Cc1onc(-c2ccccc2Cl)c1C(=O)Oc1cc(N)n(S(=O)(=O)c2ccc(F)cc2)n1	4.0	22.6	21.5	-16.3	-20.7	62.5*	28.2
Nc1nc(N)nc(-c2cc([N+](=O)[O-])ccc2O)n1	-3.6	-27.7	59.9*	·	-21.1	61.4*	72.5*
COc1ccc(-n2nnnc2S(=O)(=O)Cc2ccc(C(=O)O)cc2)cc1	13.1	12.3	36.8	17.6	-42.1	89.4*	90.6*
C[C@H](CO)N1C[C@H](C)[C@@H](CN(C)S(=O)(=O)c2cccs2)Oc2ccc(NC(=O)Nc3ccc(C(F)(F)F)cc3)cc2C1=O	24.6	17.2	39.5	·	-16.6	14.0	·
C[C@H](CO)N1C[C@H](C)[C@H](CN(C)S(=O)(=O)c2ccc(Cl)cc2)OCc2ccccc2-c2c(n(C)c3ccccc23)C1=O	25.1	-48.2	39.9	·	-5.8	85.5*	3.9
COc1ccccc1Cc1c(-c2ccc(C#N)cc2)nc2ccc(C)cn12	19.0	-105.5	·	·	·	·	·
C[C@H](CO)N1C[C@H](C)[C@@H](CN(C)C(=O)Nc2ccc3c(c2)OCO3)Oc2c(NC(=O)Nc3ccc(C(F)(F)F)cc3)cccc2C1=O	34.2	-19.7	60.4*	·	-17.5	79.6*	91.2*
Cc1cc(N2CCOCC2)nc2ccc(NC(=O)CCC(=O)N3CCC(C)CC3)cc12	-19.5	-50.5	-81.3	19.0	6.7	-7.1	·
Cc1ccc(-c2cc(C(=O)N3CCCC3)c3ccccc3n2)s1	16.9	-122.7	-105.3	·	0.0	-4.1	·
COc1ccccc1NC(=O)N(C)C[C@@H]1OCc2cnnn2CCCC(=O)N([C@@H](C)CO)C[C@H]1C	1.4	-2.3	-13.8	·	4.2	0.4	·
FC(F)(F)c1ccccc1Cc1c(-c2ccco2)nc2ccc(Br)cn12	3.0	23.6	13.5	·	-16.8	62.5*	11.3
SMILES	TRAIL sens C8	HIF-2a inh	Peg3 promoter	PPC-1+TRAIL kill	KKLEB tox	CF NFkB block	CF NFkB inh conf
Cc1ccc2c3c(cccc13)-c1ccccc1C2=O	18.8	-206.0	-176.3	4.6	13.8	-127.3	·
CC1CCC(C(C)C)C(OC(=O)C[n+]2cc(-c3ccc(Cl)cc3)n3c2CCC3)C1 (configuration not stated)	10.1	-8.9	22.1	6.2	-24.9	20.2	·
COc1cc(O)cc2cc3c(c(O)c12)C(=O)CC(C)(O)O3 (configuration not stated)	-8.4	-13.8	-65.7	6.9	3.9	59.5*	52.3*
Cc1c(OCC(=O)NCCN2CCOCC2)ccc2c1oc(=O)c1ccccc12	19.9	-15.5	48.0	·	-1.1	-9.8	·
COC(=O)c1cc(NC(=O)Nc2cccc(Cl)c2)ccc1Cl	0.8	-294.2	-70.8	11.3	-29.8	50.1*	34.6
Cc1cccc(N2CCN(C(=O)c3[nH]c(C(F)(F)F)nc3-c3ccccc3)CC2)c1C	16.0	8.7	-7.2	·	-22.1	50.3*	86.9*
Fc1cccc(Cc2c(-c3ccco3)nc3ccc(Br)cn23)c1	-12.5	14.3	-2.3	·	-11.2	52.0*	11.2
COc1ccccc1Nc1cc(C)nc(Nc2ccccc2OC)n1	-5.4	-0.7	16.9	·	8.7	-11.6	·
CCc1nnc(NC(=O)CSc2ncnc3c2oc2ccccc23)s1	-2.4	13.4	44.2	11.0	-11.4	16.9	·
COc1cccc(-c2ccc3ncnc(NCc4cccnc4)c3c2)c1	-10.1	26.4	28.6	·	-15.8	71.0*	83.4*
Cn1c(-c2cccc(Br)c2)cnc1NCc1ccccc1O	-2.5	-0.8	3.4	·	-6.5	1.1	·
CCN1CCN(Cc2ccc(NC(=O)c3ccc(C)c(NC(=O)C(=O)c4c[nH]c5ccccc45)c3)cc2C(F)(F)F)CC1	88.9*	11.3	96.8*	-2.3	-9.6	70.4*	70.8*
C[C@@H]1CN([C@H](C)CO)C(=O)c2cc(NC(=O)Nc3ccc(C(F)(F)F)cc3)ccc2O[C@H]1CN(C)S(=O)(=O)c1cccs1	3.5	33.1	28.4	·	1.0	57.1*	81.1*
Cc1ccc(N(C)C(=O)c2cc(S(=O)(=O)N3CCCCC3)c[nH]2)cc1	-9.9	10.4	14.5	·	0.7	50.3*	56.4*
COc1ccc2cc(S(=O)(=O)NC3CC(C)(C)NC(C)(C)C3)ccc2c1	-1.9	8.5	-1.8	·	-0.8	17.3	·
N#C/C(=N\Nc1ccccc1)C(N)=S	13.2	-6.7	5.8	13.2	-5.2	17.6	·
O=C1OC(c2ccccc2)(c2cc(Br)ccc2O)c2ccccc21 (configuration not stated)	3.9	31.5	104.2*	·	-20.3	74.6*	49.5*
